Source: PubChem (National Center for Advancing Translational Sciences (NCATS))
HP1b chromo inh = HTS for Inhibitors of HP1-beta Chromodomain Interactions with Methylated Histone Tails; actives 0.56% (n = 390,000); AID 540317, 2011; Chromobox protein homolog 1 (Homo sapiens), P83916; AlphaScreen HP1-beta / biotin-H3K9me3 peptide binding; Potency, µM (highest dose often 114 µM), for inactives: top-dose activity change, negative = inhibition, most hits filed as inhibitors; also: nearly all actives have a fitted effect of over 70% in size
Target sequence (P83916 whole entry, looked up): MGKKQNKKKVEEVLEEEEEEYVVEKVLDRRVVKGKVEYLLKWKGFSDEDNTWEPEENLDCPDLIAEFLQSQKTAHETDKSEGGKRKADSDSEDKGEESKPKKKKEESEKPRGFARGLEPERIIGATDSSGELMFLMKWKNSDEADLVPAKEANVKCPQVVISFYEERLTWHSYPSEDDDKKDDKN
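AlphaScreen: HP1-beta (50 nM) preformed 30 min with biotin-H3(1-18)K9me3 peptide (50 nM) in PBS pH 7.4, 0.01% Tween-20. Compound added for 30 min at RT, then streptavidin donor/nickel chelate acceptor beads (10 ug/mL) for 30 min.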
L3MBTL1 block = qHTS Assay for the Inhibitors of L3MBTL1; Lethal(3)malignant brain tumor-like protein 1 (Homo sapiens), Q9Y468; AlphaScreen L3MBTL1–H3K9me1 peptide binding; actives 0.66% (n = 230,000); Potency, µM (top dose mostly 57.1 µM), for the others: top-dose activity, negative = inhibition, most hits filed as inhibitors; also: % is scaled to controls: 0 for no effect and ±100 for the full control effect; nearly all actives have a fitted effect of over 60% in size
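L3MBTL1 (50 nM) pre-complexed 30 min with biotinylated H3(1-15)K9me1 peptide (75 nM), then compounds added for 30 min at room temperature; AlphaScreen streptavidin donor/nickel chelate acceptor beads (10 ug/mL final) read after 30 min dark incubation.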
JMJD2A Tudor inh = qHTS Assay for Inhibitors of JMJD2A-Tudor Domain. Potency, µM (top dose mostly 114 µM), without a hit: at the highest dose activity change, negative = inhibition, usual class: inhibitors. AlphaScreen JMJD2A-Tudor / H3K4me3 peptide binding. actives 4.4% (n = 390,000). AID 504339, 2011; also: % is scaled to controls: 0 for no effect and ±100 for the full control effect; nearly all actives have a fitted effect of over 50% in size
PLK1 PBD block = qHTS for Inhibitors of PLK1-PDB (polo-like kinase 1 - polo-box domain): Primary Screen; Plk1 PBD binding of FITC phosphopeptide, fluorescence polarization; AID 720504, 2013; Potency, µM, without a hit: max response, negative = inhibition, most hits filed as inhibitors; actives 2.8% (n = 360,000); also: series mostly up to about 57 µM; % is scaled to controls: 0 for no effect and ±100 for the full control effect; nearly all actives have a fitted effect of over 65% in size
Target sequence (P53350 whole entry, looked up, the tested form may be a part): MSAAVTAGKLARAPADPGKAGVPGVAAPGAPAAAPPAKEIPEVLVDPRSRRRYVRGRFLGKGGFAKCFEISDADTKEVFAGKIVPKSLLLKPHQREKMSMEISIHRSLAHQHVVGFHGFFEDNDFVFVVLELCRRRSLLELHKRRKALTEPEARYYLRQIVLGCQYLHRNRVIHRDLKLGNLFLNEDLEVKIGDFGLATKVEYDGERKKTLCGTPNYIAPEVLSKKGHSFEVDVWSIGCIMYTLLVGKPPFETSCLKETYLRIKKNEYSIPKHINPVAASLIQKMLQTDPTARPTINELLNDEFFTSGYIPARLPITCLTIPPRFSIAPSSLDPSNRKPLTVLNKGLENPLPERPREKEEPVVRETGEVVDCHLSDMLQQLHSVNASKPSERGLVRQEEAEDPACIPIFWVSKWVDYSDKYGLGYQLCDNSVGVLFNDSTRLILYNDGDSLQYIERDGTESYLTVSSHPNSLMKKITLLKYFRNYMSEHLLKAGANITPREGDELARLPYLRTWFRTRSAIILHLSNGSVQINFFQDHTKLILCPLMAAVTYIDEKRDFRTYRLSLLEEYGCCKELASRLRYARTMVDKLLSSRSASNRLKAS
VDR inhibitor = Inhibitors of the vitamin D receptor (VDR): qHTS. VDR-SRC2-3 peptide fluorescence polarization, 2 h. Potency, µM, without a hit: max response, negative = inhibition, most hits filed as inhibitors. actives 0.93% (n = 400,000); also: % is scaled to controls: 0 for no effect and ±100 for the full control effect
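Inhibition of the VDR/SRC2-3 peptide interaction is quantified by fluorescence polarization. Compounds (23 nl, pintool) incubate with the reagents for 2 hours at ambient room temperature.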
BAZ2B inh = qHTS Assay for Inhibitors of BAZ2B; actives 4.4% (n = 360,000); AlphaScreen BAZ2B-H3K14Ac peptide displacement; AID 504333, 2011; Potency, µM (titrated, usually from 114 µM), for inactives: top-dose activity change, negative = inhibition, hits mostly inhibitors; Bromodomain adjacent to zinc finger domain protein 2B (Homo sapiens), Q9UIF8; also: % is scaled to controls: 0 for no effect and ±100 for the full control effect; nearly all actives have a fitted effect of over 60% in size
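AlphaScreen luminescence quantifies BAZ2B engagement of H3K14Ac peptide; the protein and biotinylated peptide are both at 50 nM final, buffer PBS pH 7.4 with 0.01% Tween-20, all steps at room temperature.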
Active calls of the source: *; ? = inconclusive; . = not tested or not shown; [ ] = remark or other dose. The list is not random: actives were taken first. Their share in the collection is about 6.9%. Calls follow the shape of the dose curve; as a rule, active = well fitted curve in the direction sought with a large enough effect; inconclusive = small, poorly fitted or top-dose-only effect, or another doubt; inactive = no such curve, though single readings can be large; an effect the other way counts as inactive or inconclusive. Potency is read from the fitted curve at half-maximal effect.

SMILES | HP1b chromo inh | L3MBTL1 block | JMJD2A Tudor inh | PLK1 PBD block | VDR inhibitor | BAZ2B inh
COc1cc(S(=O)(=O)NCCc2c(C)[nH]c3ccc(C)cc23)ccc1Br | ? | . | 50.1µM* | . | 9.6% | ?
O=C(Nc1nnc(-c2ccc(F)cc2)o1)C1CCCN1S(=O)(=O)c1cccs1 (stereo not drawn) | 34.9% | -3.5% | 44.7µM* | 3.3% | 3.7% | 79.4µM*
CC(O)[C@H]1CN=C(N)N1CC1CCCCC1 (stereo partly drawn) | 12.1% | . | ? | 26.7µM* | ? | .
COc1ccc(CN2CCNC(=O)C2CC(=O)N(C)Cc2nccs2)c(OC)c1 (stereo not drawn) | 16.6% | . | -31.5% | 26.7µM* | -16.1% | -11.5%[57.1 µM]
COC(=O)c1sc(NC(=O)c2ccco2)c(C#N)c1C | -24.5%[57 µM] | . | -13.5% | 23.8µM* | 4.6% | -24.7%
Cc1cc(=O)[nH]c2c1c(C)nn2-c1ccccc1 | 10.2% | 4.7% | -9.5% | -9.4% | 2.0% | -0.4%
O=C(N/N=C/c1c(Cl)cccc1Cl)c1cccc(F)c1 | 8.7% | 3.3% | -9.5% | 3.3% | 30.1% | 8.1%
CCN(CC)CCCN1C=C2C(=O)C(C)(OC(=O)CCC(=O)OC)C(=O)C(Br)=C2C=C1c1ccc(OC)cc1 (stereo not drawn) | -4.4% | . | -34.5% | ? | ? | .
CN(/N=C/c1ccc(-c2ccc([N+](=O)[O-])cc2)o1)c1ccccc1 | ? | -12.2% | 25.1µM* | 15.2% | -1.9% | -36.0%
COc1ccc(Cl)cc1NC(=O)C/C(C)=N/NC(=O)CC#N | -7.2% | -0.8% | ? | 26.7µM* | -21.4% | -5.0%
Cc1c(Cl)cccc1NC(=O)CN1C(=O)COc2ccc(S(=O)(=O)N3CCCCCC3)cc21 | 39.0% | . | 9.2% | . | 13.4% | -0.4%
Cc1nn(CC(=O)OCC(=O)Nc2c(C(C)C)cccc2C(C)C)c(C)c1[N+](=O)[O-] | 5.6% | 3.8% | ? | 29.9µM* | -2.8% | -1.1%
Cc1ccccc1-c1noc(-c2ccc(N3CCC(C)CC3)c([N+](=O)[O-])c2)n1 | 32.4% | . | -17.9% | . | 13.9% | -13.7%
COc1cccc(CN(C(=O)c2ccc([N+](=O)[O-])cc2)C2CCS(=O)(=O)C2)c1 (stereo not drawn) | -1.7% | . | ? | 11.9µM* | ? | -2.9%
O=C(NCC1COc2ccccc2O1)c1ccccc1 (stereo not drawn) | 47.0% | 2.6% | -3.2% | -11.1% | -22.4% | 7.5%
COc1ccc(C(C(=O)NC2CCCC2)N(Cc2cccnc2)C(=O)Cc2cccs2)c(OC)c1 (stereo not drawn) | 5.0% | . | -18.0% | -1.4% | 5.2% | 1.3%
COc1cc(NC(=O)c2cc3ccccc3cc2O)c(OC)cc1Cl | 56.5% | . | 2.7% | -4.4% | -10.6% | -25.6%
COc1ccc2ccccc2c1CN1CCN(C(=O)c2ccco2)CC1 | 0.5% | . | -33.3% | -9.6% | 0.8% | ?
O=C(COc1ccc(S(=O)(=O)NCc2ccccc2)cc1Cl)NCc1ccccn1 | -3.7% | . | -12.7% | -22.8% | 7.4% | -37.5%
Cc1cccc(-n2ncc3c2CCCC3NC(=O)CCN2Cc3ccccc3C2=O)c1C (stereo not drawn) | 35.4% | . | -4.2% | 2.3% | -0.5% | 11.4%
N#Cc1c(SCC(N)=O)nsc1SCc1ccc(Cl)cc1 | 45.6% | 1.7% | -3.6% | -1.5% | 5.0% | 8.9%
COc1cc(Cl)c(S(=O)(=O)NCCc2c(C)[nH]c3c(C)cccc23)cc1Cl | -21.2% | . | 50.1µM* | . | 4.1% | 31.6µM*
CCOc1cc2c(cc1OCC)C(c1ccc(F)cc1)NCC2 (stereo not drawn) | 30.9% | . | -10.6% | 0.5% | -0.8% | .
Cn1cnnc1SCC(=O)NC1CCCN(Cc2ccccc2F)C1 (stereo not drawn) | 30.0% | . | -17.3% | -9.1% | -19.4% | -19.0%
Cc1ccc2c(c1)=C(c1sc(N(C)c3ccc(O)cc3)nc1O)C(=O)N=2 | 9.1% | . | -3.4% | 37.7µM* | -10.7% | -19.5%
SMILES | HP1b chromo inh | L3MBTL1 block | JMJD2A Tudor inh | PLK1 PBD block | VDR inhibitor | BAZ2B inh
CC1CCN(CCCCOc2ccccc2-c2ccccc2)CC1 | ? | -8.4% | 4.47µM* | -6.4% | -17.5% | 79.4µM*
COC(=O)c1ccc(NC(=S)N2CCN(C(=O)c3ccco3)CC2)cc1 | 9.1% | . | -6.9% | 18.9µM* | -4.2% | -20.5%
CCc1ccc(C2CC(=O)NC(NC(=O)c3ccc(C(C)(C)C)cc3)=N2)cc1 (stereo not drawn) | 25.9% | . | 6.8% | . | -10.5% | -0.4%
COCCN1C(=O)C(=O)/C(=C(/O)c2cccc(OC)c2)C1c1ccco1 (stereo not drawn) | 4.2% | ? | ? | -23.6% | -8.9% | 79.4µM*
Cc1nc2ccc(NC3=NCCCCC3)cc2s1 | ? | 1.4% | 3.55µM* | 29.9µM* | ? | ?
Brc1cccc(CN2CCCCCC2)c1 | ? | -3.3% | 20µM* | -1.9% | 4.2% | ?
Cc1ccnc(SCC(=O)c2ccc(Br)cc2)c1C#N | 36.9% | 26.2% | ? | -12.3% | 12.8% | 16.4%
Cc1ccc(CNC(=O)c2nn(C)c(C)c2[N+](=O)[O-])cc1 | 23.7% | 5.0% | 0.0% | -2.0% | 0.1% | -2.1%
COc1cc(/C=C(/C#N)c2nc3ccccc3[nH]2)ccc1OCC(=O)Nc1ccccc1C | 23.5% | 0.2% | -18.6% | -13.4% | ? | -6.8%
CS(=O)(=O)c1ccc(-n2nnc3ccccc32)c([N+](=O)[O-])c1 | -13.1% | . | -20.3% | -7.1% | -1.3% | -11.5%
CCC(CO)Oc1cc(NCc2cccc(C)c2)c2ncn(C(C)C)c2c1 (stereo not drawn) | 29.6% | -8.5% | ? | -14.8% | 89.1µM* | .
COC1=C(Nc2ccc(C)cc2)C(=O)c2ccccc2C1=O | 15.8µM* | 15.8µM* | 10µM* | -11.1% | ? | 7.94µM*
Cc1cccc(C)c1OCC(=O)Nc1c(C)nn(C)c1C | 17.4% | . | -5.0% | -11.8% | 5.4% | -10.9%
O=C(Nc1ccc(Cl)cc1)N(CCCN1CCOCC1)Cc1cccs1 | 16.8% | . | -28.4% | -7.5% | -13.1% | -3.6%
Cc1n[nH]c(=O)nc1NCC1CCCO1 (stereo not drawn) | -21.1% | 4.1% | -6.5% | 26.7µM* | -10.4% | -5.9%
O=C(CCN1C(=O)/C(=C/c2ccc(Cl)cc2)SC1=S)NCCCn1ccnc1 | 47.0% | . | -4.3% | -9.3% | -11.9% | 39.8µM*
COc1ccc(CC(=O)NCC(c2cccs2)S(=O)(=O)c2ccc(Cl)cc2)cc1 (stereo not drawn) | 10µM* | . | 17.8µM* | . | -2.3% | ?
